Experimental data published in PubChem BioAssay (NCI).
The panel holds about 79,000 compounds, 15% with a hit somewhere; the sample as a whole holds those more often. Calls of active or inactive are those of the source. Rule as the data show it: active = growth inhibition above about 70%; inactive = the rest.

What was measured:
[1] = NCI Yeast Anticancer Drug Screen. Data for the rad52 strain (AID 147);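 also: 0% = growth of vehicle-treated control cultures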; conditions: S. cerevisiae rad52 mutant growth inhibition, active compounds read high
In short: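 Here a repair-compromised yeast strain receives each compound; its growth is then quantified and normalised to vehicle-only controls.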

[2] = NCI Yeast Anticancer Drug Screen. Data for the wt1 strain (AID 149);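 also: 0% = growth of vehicle-treated wt1 cultures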; conditions: S. cerevisiae wt1 strain (SPY 50644) growth inhibition, active compounds read high
In short: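 Measured: growth of wt1 yeast under compound versus vehicle treatment, reported as inhibition.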

[3] = NCI Yeast Anticancer Drug Screen. Data for the rad50EPP+ strain (AID 151);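 also: 0% = growth of vehicle-treated control cultures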; conditions: S. cerevisiae rad50 mutant strain, active compounds read high
In short: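 Read-out is yeast growth inhibition relative to vehicle; cells used were the rad50EPP+ strain.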

[4] = NCI Yeast Anticancer Drug Screen. Data for the mgt1 strain (AID 153); conditions: S. cerevisiae mgt1 mutant growth inhibition, active compounds read high
In short: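 Measured: inhibition of mgt1 yeast growth by compound, normalized to vehicle-treated cultures.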

[5] = NCI Yeast Anticancer Drug Screen. Data for the rad50 strain (AID 155);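 also: 0% = growth of vehicle-only cultures of the same strain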; conditions: S. cerevisiae rad50 strain growth inhibition, active compounds read high
In short: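 Growth of the mutant yeast was measured after compound exposure and referenced to vehicle-treated cultures.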

[6] = NCI Yeast Anticancer Drug Screen. Data for the mec2-1 strain (AID 157); conditions: S. cerevisiae mec2-1 strain, active compounds read high
In short: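 Using mec2-1 yeast: add compound, measure growth, express inhibition versus vehicle-treated cultures.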

[7] = NCI Yeast Anticancer Drug Screen. Data for the rad14 strain (AID 159);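 also: 0% = growth of vehicle-treated control cultures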; conditions: S. cerevisiae rad14 strain growth inhibition, active compounds read high
In short: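 Here, inhibition of yeast growth was measured after compound exposure, using a strain with a genetic defect in DNA damage repair and vehicle-treated cultures as the reference.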

[8] = NCI Yeast Anticancer Drug Screen. Data for the CLN2oe strain (AID 163);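 also: 0% = growth of vehicle-only control cultures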; conditions: S. cerevisiae CLN2oe strain, active compounds read high
In short: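 Whole-cell yeast growth assay. A strain engineered for altered cell-cycle control received compound, and inhibition relative to vehicle-treated cultures was recorded.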

[9] = NCI Yeast Anticancer Drug Screen. Data for the cln2 rad14 strain (AID 165);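 also: 0% = growth equal to vehicle treated cultures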; conditions: S. cerevisiae cln2 rad14 strain, active compounds read high
In short: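 Yeast strain cln2 rad14, bearing defects in cell cycle control and DNA repair, serves as the test system; values reflect growth inhibition compared with vehicle.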

[10] = NCI Yeast Anticancer Drug Screen. Data for the bub3 strain (AID 167); conditions: S. cerevisiae bub3 mutant strain, active compounds read high
In short: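 Whole-cell yeast assay. The mutant strain was incubated with compounds, and growth inhibition was determined by comparison with vehicle-treated cells.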

[11] = NCI Yeast Anticancer Drug Screen. Data for the wt2 strain (AID 169);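 also: 0% = growth of vehicle-treated yeast cultures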; conditions: S. cerevisiae wt2 strain growth inhibition, active compounds read high
In short: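 Treated yeast vs. vehicle-treated yeast: growth inhibition determined.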

[12] = NCI Yeast Anticancer Drug Screen. Data for the mlh1 strain (AID 171);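 also: 0% = growth of vehicle-treated control cultures of the same strain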; conditions: S. cerevisiae mlh1 strain growth inhibition, active compounds read high
In short: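 A yeast strain with a defined genetic lesion serves as the test organism. Cultures receive compound or vehicle, and growth is measured.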

[13] = NCI Yeast Anticancer Drug Screen. Data for the sgs1 strain (AID 173);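 also: 0% = growth of vehicle-only control cultures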; conditions: S. cerevisiae sgs1 mutant, active compounds read high
In short: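 A genetically defined yeast mutant is incubated with the test compound, and its growth is compared to that of the same strain given vehicle.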

[14] = NCI Yeast Anticancer Drug Screen. Data for the mlh1 rad18 strain (AID 175); conditions: S. cerevisiae mlh1 rad18 strain growth inhibition, active compounds read high
In short: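 Steps: expose repair-defective yeast to compound; measure growth; express inhibition against vehicle-treated controls.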

[15] = NCI Yeast Anticancer Drug Screen. Data for the rad18 strain (AID 177); conditions: S. cerevisiae rad18 mutant growth inhibition, active compounds read high
In short: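 Measured value is growth inhibition of a yeast strain bearing a DNA repair alteration, referenced to vehicle-treated cells.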

[16] = at 5.0 µM (retest, dose inferred, filed as 0.5)
[17] = at 50.0 µM (retest, dose inferred, filed as 5.0)

Measured: growth inhibition

N#CCCC1C(C#N)C2(Cl)CC1(Cl)C(Cl)=C2Cl (configuration not stated)
inactive: [1]; at 1.2 µM -15% | [1]; at 3.7 µM -6% | [1]; at 11.0 µM -2% | [2]; at 1.2 µM -1% | [2]; at 3.7 µM 8% | [2]; at 11.0 µM 1% | [2]; at 33.0 µM 61% | [3]; at 1.2 µM -4% | [3]; at 3.7 µM -20% | [3]; at 11.0 µM -22% | [3]; at 33.0 µM 4% | [4]; at 1.2 µM -38% | [4]; at 3.7 µM -46% | [4]; at 11.0 µM -38% | [4]; at 33.0 µM 6% | [5]; at 1.2 µM -10% | [5]; at 3.7 µM 7% | [5]; [16] -23% | [5]; at 11.0 µM 1% | [6]; at 1.2 µM -29% | [6]; at 3.7 µM -8% | [6]; [16] -16% | [6]; at 11.0 µM -7% | [6]; at 33.0 µM 45% | [7]; at 1.2 µM -44% | [7]; at 3.7 µM -36% | [7]; at 11.0 µM -20% | [8]; at 1.2 µM -28% | [8]; at 3.7 µM -9% | [8]; at 11.0 µM -6% | [8]; at 33.0 µM 38% | [9]; [16] 17% | [10]; at 1.2 µM -1% | [10]; at 3.7 µM -6% | [10]; [16] -8% | [10]; at 11.0 µM -15% | [10]; at 33.0 µM 58% | [11]; at 1.2 µM 5% | [11]; at 3.7 µM 5% | [11]; at 11.0 µM 0% | [11]; at 33.0 µM 31% | [12]; at 1.2 µM -42% | [12]; at 3.7 µM -37% | [12]; at 11.0 µM -22% | [12]; at 33.0 µM 16% | [13]; at 1.2 µM 22% | [13]; at 3.7 µM 18% | [13]; at 11.0 µM 20% | [13]; at 33.0 µM 64% | [14]; [16] -3% | [15]; at 1.2 µM -4% | [15]; at 3.7 µM -9% | [15]; at 11.0 µM 1%
active: [1]; at 33.0 µM 81% | [1]; at 100.0 µM 98% | [2]; at 100.0 µM 98% | [3]; at 100.0 µM 84% | [4]; at 100.0 µM 98% | [5]; at 33.0 µM 84% | [5]; [17] 89% | [5]; at 50.0 µM 89.9% | [5]; at 100.0 µM 97% | [6]; [17] 82% | [6]; at 50.0 µM 92% | [6]; at 100.0 µM 98% | [7]; at 33.0 µM 77% | [7]; at 100.0 µM 98% | [8]; at 100.0 µM 96% | [9]; [17] 75% | [9]; at 50.0 µM 87.8% | [10]; [17] 73% | [10]; at 50.0 µM 89.2% | [10]; at 100.0 µM 96% | [11]; at 100.0 µM 98% | [12]; at 100.0 µM 97% | [13]; at 100.0 µM 99% | [14]; [17] 85% | [14]; at 50.0 µM 86.8% | [15]; at 33.0 µM 83% | [15]; at 100.0 µM 98%

O=[N+]([O-])c1cccc2nc3ccccc3c(NCCCN3CCCCC3)c12
inactive: [2]; at 1.2 µM 3% | [2]; at 3.7 µM 13% | [4]; at 1.2 µM 12% | [4]; at 3.7 µM 45% | [8]; at 1.2 µM -3% | [8]; at 3.7 µM 45% | [11]; at 1.2 µM 1% | [11]; at 3.7 µM 39% | [12]; at 1.2 µM 10% | [12]; at 3.7 µM 50%
active: [1]; at 1.2 µM 89% | [1]; at 3.7 µM 95% | [1]; at 11.0 µM 96% | [1]; at 33.0 µM 97% | [1]; at 100.0 µM 98% | [2]; at 11.0 µM 80% | [2]; at 33.0 µM 96% | [2]; at 100.0 µM 97% | [3]; at 1.2 µM 83% | [3]; at 3.7 µM 96% | [3]; at 11.0 µM 98% | [3]; at 33.0 µM 98% | [3]; at 100.0 µM 99% | [4]; at 11.0 µM 94% | [4]; at 33.0 µM 98% | [4]; at 100.0 µM 99% | [5]; at 1.2 µM 71% | [5]; at 3.7 µM 89% | [5]; [16] 89% | [5]; at 11.0 µM 94% | [5]; at 33.0 µM 96% | [5]; [17] 98% | [5]; at 50.0 µM 96.7% | [5]; at 100.0 µM 97% | [6]; at 1.2 µM 73% | [6]; at 3.7 µM 94% | [6]; [16] 97% | [6]; at 11.0 µM 97% | [6]; at 33.0 µM 97% | [6]; [17] 99% | [6]; at 50.0 µM 98.2% | [6]; at 100.0 µM 98% | [7]; at 1.2 µM 98% | [7]; at 3.7 µM 98% | [7]; at 11.0 µM 98% | [7]; at 33.0 µM 99% | [7]; at 100.0 µM 98% | [8]; at 11.0 µM 89% | [8]; at 33.0 µM 95% | [8]; at 100.0 µM 98% | [9]; [16] 99% | [9]; [17] 99% | [9]; at 50.0 µM 97.5% | [11]; at 11.0 µM 89% | [11]; at 33.0 µM 97% | [11]; at 100.0 µM 98% | [12]; at 11.0 µM 92% | [12]; at 33.0 µM 97% | [12]; at 100.0 µM 99% | [13]; at 1.2 µM 87% | [13]; at 3.7 µM 93% | [13]; at 11.0 µM 95% | [13]; at 33.0 µM 98% | [13]; at 100.0 µM 98% | [14]; [16] 97% | [14]; [17] 99% | [14]; at 50.0 µM 98% | [15]; at 1.2 µM 96% | [15]; at 3.7 µM 95% | [15]; at 11.0 µM 97% | [15]; at 33.0 µM 98% | [15]; at 100.0 µM 99%
